Test systems include HCT-15 colon; HT29 colon; SNB-75 CNS; SNB-19 CNS; U251 CNS; PC-3 prostate; SK-MEL-5 melanoma; UACC-62 melanoma; LOX IMVI melanoma; SK-MEL-28 melanoma; SK-MEL-2 melanoma; EKVX NSCLC; SN12C renal; UO-31 renal; TK-10 renal; ACHN renal; CAKI-1 renal; A498 renal; CCRF-CEM leukemia; MOLT-4 leukemia.
Holding throughout (test): NCI-60 one-dose screen, 48 h (100 = growth as untreated, 0 = no growth, -100 = all killed)
Common to all, as to conditions: 10 µM unless noted

Compounds without any hit were thinned out: in the full panel of roughly 83,000, 20% have a hit.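 Assay: single dose, 48 h. Readout: percent growth (0 = no net growth; negative = cell death). Active: <10.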 Unmarked numbers belong to inactive results. Calls of active or inactive are those of the source.

As to `O=c1c(/C=C/c2ccco2)nnc2sc(Nc3ccc(Cl)cc3)nn12`, the growth in the assay on HCT-15 colon was 108%; in the assay on HT29 colon, 93.5%; with SNB-75 CNS, 79.9%; in the assay with SNB-19 CNS, 94.2%; with U251 CNS it was 108%; with PC-3 prostate, 92.2%. The growth in the assay with SK-MEL-5 melanoma was 93.5%; with UACC-62 melanoma it was 92.4%; in the assay with LOX IMVI melanoma it was 97.6%; in the assay on SK-MEL-28 melanoma, 108%; in the assay with SK-MEL-2 melanoma, 95.6%; in the assay on EKVX NSCLC it was 90.9%. Besides, the growth is 107% with SN12C renal; 79% with UO-31 renal; 146% with TK-10 renal; 98.2% in the assay with ACHN renal; 98.5% in the assay with CAKI-1 renal; 108% in the assay with A498 renal. Further, the growth is 98% in the assay on CCRF-CEM leukemia and 95.7% in the assay on MOLT-4 leukemia.
Consider `O=C(NCc1cccnc1)/C(=C\c1ccc(Br)cc1)S(=O)(=O)c1ccccc1`, for which the growth in the assay with HCT-15 colon is -33.2% (active); in the assay on HT29 colon, -72.2% (active); in the assay on SNB-75 CNS, 9.38% (active); with SNB-19 CNS, -2.37% (active); with U251 CNS, -87.1% (active); in the assay with PC-3 prostate, -0.986% (active). The growth is -17.9% (active) with SK-MEL-5 melanoma; -31.3% (active) in the assay on UACC-62 melanoma; -89.5% (active) in the assay on LOX IMVI melanoma; -39.3% (active) in the assay with SK-MEL-28 melanoma; -44% (active) in the assay with SK-MEL-2 melanoma; 11.1% in the assay on EKVX NSCLC. Besides, the growth is -30.2% (active) in the assay with SN12C renal; 10.7% in the assay on UO-31 renal; -59.4% (active) with TK-10 renal; -15.3% (active) with ACHN renal; -2.88% (active) with CAKI-1 renal; -20.4% (active) with A498 renal. The growth was 25.2% in the assay on CCRF-CEM leukemia and 64.1% with MOLT-4 leukemia.
Consider `Cc1nn(-c2nc(-c3cc4ccccc4oc3=O)cs2)c(C)c1N=Nc1ccccc1`, for which the growth with HCT-15 colon is 106%; in the assay with HT29 colon it was 103%; in the assay with SNB-75 CNS it was 89.4%; with SNB-19 CNS, 101%; in the assay with U251 CNS, 88.8%; in the assay on PC-3 prostate, 106%. The growth is 101% with SK-MEL-5 melanoma; 86.6% in the assay with UACC-62 melanoma; 96.7% in the assay on LOX IMVI melanoma; 108% in the assay with SK-MEL-28 melanoma; 113% in the assay on SK-MEL-2 melanoma; 99.8% with EKVX NSCLC. The growth with SN12C renal was 103%; with UO-31 renal, 79.3%; in the assay on TK-10 renal, 112%; in the assay with ACHN renal, 108%; with CAKI-1 renal it was 89.2%; in the assay with A498 renal, 100%. Moreover, the results for the growth in the assay with CCRF-CEM leukemia and with MOLT-4 leukemia were 105% and 100%, respectively.
As for `COc1cc2cc(NCc3ccncc3)nc(C)c2cc1OC`, the growth was 82.9% in the assay with HCT-15 colon; 91.6% in the assay on HT29 colon; 97% in the assay on SNB-75 CNS; 93.8% with SNB-19 CNS; 78.5% in the assay with U251 CNS; 77.8% in the assay with PC-3 prostate. The growth was 95.2% in the assay on SK-MEL-5 melanoma; 97.8% in the assay on UACC-62 melanoma; 88% in the assay on LOX IMVI melanoma; 99.2% with SK-MEL-28 melanoma; 100% with SK-MEL-2 melanoma; 96.3% with EKVX NSCLC. For the same compound, the growth is 97.1% with SN12C renal; 89.8% with UO-31 renal; 83.5% with TK-10 renal; 101% in the assay on ACHN renal; 82.3% with CAKI-1 renal; 72.4% with A498 renal. Further, the growth in the assay with CCRF-CEM leukemia was 112%; with MOLT-4 leukemia, 109%.
As for `COC(=O)/C=C1/SC(N2N=C(c3cccs3)CC2c2ccc(F)cc2)=NC1=O` (stereo not given), the growth in the assay with HCT-15 colon is -9.66% (active); in the assay with HT29 colon, 13.3%; in the assay with SNB-75 CNS, 48%; with SNB-19 CNS, 76.4%; in the assay with U251 CNS it was 22.1%; in the assay on PC-3 prostate, 64.5%. Also, the growth in the assay on SK-MEL-5 melanoma was 54.1%; in the assay with UACC-62 melanoma, 56.8%; in the assay on LOX IMVI melanoma it was -46.5% (active); with SK-MEL-28 melanoma, 43.8%; in the assay with SK-MEL-2 melanoma it was 80.9%; in the assay with EKVX NSCLC it was 94%. For the same compound, the growth is 56% in the assay on SN12C renal; 52.6% with UO-31 renal; 78.5% in the assay with TK-10 renal; 74.4% in the assay on ACHN renal; 77% with CAKI-1 renal; 80.5% with A498 renal. Besides, the growth is 8.74% (active) in the assay on CCRF-CEM leukemia and -3.67% (active) with MOLT-4 leukemia.
Turning to `Cc1ccc(-c2nc(C#N)c(S(=O)(=O)N(C)C)o2)cc1`, the growth in the assay with HCT-15 colon was 19.7%; in the assay with HT29 colon, 97.7%; with SNB-75 CNS, 83.7%; with SNB-19 CNS it was 98.2%; in the assay on U251 CNS, 93.3%; with PC-3 prostate, 103%. The growth with SK-MEL-5 melanoma is 92.5%; in the assay on UACC-62 melanoma, 97.5%; with LOX IMVI melanoma it was 49.8%; with SK-MEL-28 melanoma it was 102%; in the assay with SK-MEL-2 melanoma it was 91.1%; in the assay with EKVX NSCLC, 106%. Besides, the growth in the assay on SN12C renal is 75.2%; with UO-31 renal it was 91.7%; in the assay on TK-10 renal, 103%; in the assay with ACHN renal it was -59.4% (active); with CAKI-1 renal, 90%; in the assay on A498 renal, 77%. Further, the growth in the assay on CCRF-CEM leukemia is -10.9% (active); in the assay on MOLT-4 leukemia, -22.8% (active).
In the case of `Cc1ccc2nc3ccccc3c(NCc3ccc(Cl)cc3)c2c1`, the growth in the assay on HCT-15 colon is 14.5%; in the assay on HT29 colon, 5.35% (active); in the assay with SNB-75 CNS, 66.5%; in the assay with SNB-19 CNS, 50.3%; with U251 CNS, 25.1%; in the assay with PC-3 prostate it was 39.1%. Moreover, the growth in the assay with SK-MEL-5 melanoma is 54%; in the assay on UACC-62 melanoma, 74%; in the assay with LOX IMVI melanoma it was -57.1% (active); in the assay with SK-MEL-28 melanoma, 75.5%; in the assay with SK-MEL-2 melanoma it was 102%; in the assay with EKVX NSCLC it was 55.4%. Moreover, the growth was 39.6% in the assay on SN12C renal; 24.5% with UO-31 renal; 82.4% in the assay on TK-10 renal; 33.3% in the assay with ACHN renal; 45.7% in the assay on CAKI-1 renal; 13% in the assay with A498 renal. The figures for the growth in the assay on CCRF-CEM leukemia and with MOLT-4 leukemia were 18.2% and 0.0972% (active), respectively.

These data come from PubChem BioAssay (NCI).
